TDP1 inh = blocks human tyrosyl-DNA phosphodiesterase 1; 350,000 compounds, 0.28% hits; AID 485290; Potency, µM (series often up to 130 µM), inactives show at the top dose activity change, negative = inhibition, most hits filed as inhibitors; recombinant TDP1, AlphaScreen DNA substrate cleavage; Q9NUW8; further: potency means the concentration at half of the fitted maximal effect; nearly all actives have a fitted effect of over 40% in size
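Enzyme-compound mixtures sat 15 min at room temperature, followed by a 5 min reaction with 15 nM final substrate and 10 min with AlphaScreen beads. Recombinant human Tdp1 was used at 1 nM final.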
TDP1 cell CPT = growth inhibition of DT40 Tdp1-/-;hTDP1 cells with camptothecin (screen for TDP1 inhibitors); chicken DT40 Tdp1-/-;hTDP1 cells + 20 nM CPT, ATP luminescence, 48 h; Potency, µM (doses to about 46.2 µM), for inactives: at the top dose activity change, negative = growth inhibition, hits mostly inhibitors; 420,000 compounds, 12% hits; AID 686979; further: potency means the concentration at half of the fitted maximal effect; nearly all actives have a fitted effect of over 55% in size
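Chicken DT40 Tdp1-/- cells stably complemented with human TDP1 were seeded at 400 cells/well in medium containing 20 nM camptothecin, exposed to pin-transferred compounds, and grown at 37 °C for at least 48 hr. Viability was read as ATP luminescence.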
ELG1 DNA repair = ELG1-dependent DNA repair inhibition. HEK293T ELG1-luciferase reporter, luminescence, 16 h; DNA damage induced by 5-fluorouridine. Potency, µM (highest dose often 46.1 µM), for inactives: at the top dose activity change, negative = inhibition, most hits filed as inhibitors. 330,000 compounds, 2.3% hits. AID 504467; further: potency means the concentration at half of the fitted maximal effect; nearly all actives have a fitted effect of over 55% in size
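Reporter activity after DNA damage by 5-fluorouridine is monitored. Compound-treated cells incubate 16 hr at 37 °C, then ONE-Glo is added for 30 min before luminescence reading.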
Giardia kill = Giardia lamblia killing | 340,000 compounds, 0.15% hits | Giardia lamblia trophozoite viability | AID 540267 | activity change, % at 7.66 µM, hits read low; in the data active means activity change below about -80%; inconclusive means between about -30% and that limit;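 further: parasites exposed to compound for two days anaerobically before the ATP read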
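Compounds were tested on trophozoites seeded at 100 cells/well and held 48 hrs at 37 deg C anaerobically. An ATP-based luminescent kit measured the remaining live cells.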
IL-1B inflam inh = inhibitors of inflammasome signaling (IL-1 beta secretion); activity change, % at 57.5 µM; THP-1 LPS/ATP IL-1B secretion, AlphaLISA, 16 h; active compounds read low; 360,000 compounds, 4.7% hits; in the data active means activity change below about -50%; inconclusive means mostly about -30% to -49%
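THP-1 cells pretreated 1 hr with compounds (up to 57.5 uM final), then stimulated with LPS (250 ng/mL final) plus ATP (1.25 mM final); secreted IL-1B measured by AlphaLISA after 16 hr, decreased signal indicating inhibition.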
DT40 TDP1 no CPT = qHTS for Inhibitors of human tyrosyl-DNA phosphodiesterase 1 (TDP1): qHTS in cells in absence of CPT; 420,000 compounds, 15% hits; AID 686978, 2013; Potency, µM (highest dose often 46.2 µM), for the others: top-dose activity change, negative = growth inhibition, usual class: inhibitors; DT40 Tdp1-/- hTDP1 cells, no CPT, ATP luminescence, 48 h; further: potency means the concentration at half of the fitted maximal effect; nearly all actives have a fitted effect of over 55% in size
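Luminescent ATP content (CellTiter-Glo) served as the growth readout. Knockout chicken DT40 cells expressing human TDP1 were exposed to compounds without camptothecin for a minimum 48 hr at 37 °C.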
* marks the source's active call; other numbers are inactive results; u = inconclusive; x = not tested or not shown; [ ] = remark or other dose. The list is not random: actives were taken first. Their share in the collection is about 19%. Unless noted, the call rests on the fitted dose curve; in most records, active means well fitted curve in the direction sought with a large enough effect; inconclusive means small, poorly fitted or top-dose-only effect, or another doubt; inactive means no such curve, though single readings can be large; an effect the other way counts as inactive or inconclusive. On the % scale 0 is the no-effect control and ±100 the full control effect.

SMILES	TDP1 inh	TDP1 cell CPT	ELG1 DNA repair	Giardia kill	IL-1B inflam inh	DT40 TDP1 no CPT
Cc1ccc2c(C)c(C(=O)N(C)Cc3nccn3C)oc2c1C	4%	u	9%	-12	-3	u
O=C1NN(c2ccccc2)C(=O)/C1=C\c1ccccc1OCC(=O)N1CCOCC1	-8%	1%	9%	-16	8	2%
CC(C)(C)N(Cc1ccccc1)C(=O)COC(=O)C1=NN(c2ccccc2)C(=O)CC1	-2%	9%	8%	-6	19	9%
c1ccc(-c2cc(-c3nc(-c4ccccn4)no3)c3ccccc3n2)cc1	x	9.2µM*	x	-8	-15	8.2µM*
CC(CNC(=O)Cn1ccc2cc(S(=O)(=O)N3CCCC3)ccc21)c1ccccc1 (stereo not given)	4%	18µM*	-11%	4	8	23µM*
CCOC(=O)Nc1cc(N)ncn1	x	3%	x	-1	19	-8%
CCc1ccc(NC(=O)c2ccc3c(c2)CCN3S(C)(=O)=O)cc1	x	u	x	x	-23	26µM*
COC(=O)C(C)N1C(=O)S/C(=C\c2cc(C)n(-c3ccccn3)c2C)C1=O (stereo not given)	6%	13µM*	u	-4	5	u
Cc1ccc(S(=O)(=O)N[C@@H](C)CO)cc1	x	2%	x	x	-4	0%
Cc1ccc(OCc2cc(C(=O)N(C)Cc3nccn3C)no2)cc1C	5%	-20%	5%	39	0	-22%
CC(C)N(C)CCOC(=O)/C=C/c1ccccc1	3%	-21%	0%	11	-4	-8%
O=C(CSc1cccc(C(F)(F)F)c1)N1CCN(S(=O)(=O)c2ccccc2)CC1	-2%	u	u	9	-55*	u
CCCOc1ccc(NC(=O)CC2C(=O)N(CC)C(=S)N2CCCN2CCN(Cc3ccccc3)CC2)cc1 (stereo not given)	4%	15µM*	u	9	-100*	15µM*
COc1ccc(/C(C)=N/NC2=NCCN2)cc1Cl	x	-12%	-2%	-8	-74*	-19%
CC(C)CCn1c(=O)c2sccc2n2c(CCCC(=O)NC(C)c3ccccc3)nnc12 (stereo not given)	3%	-5%	x	x	x	u
Oc1ccc(C=Nc2ccccc2-c2nc3ccccc3[nH]2)cc1	-3%	-21%	u	-6	-5	-25%
CC(=O)/C(=C\c1ccccc1)CC(=O)O	2%[56.1 µM]	1%	x	x	x	5%
CC(=O)Nc1ccc(S(=O)(=O)NCc2cccnc2)cc1	5%	3.3µM*	u	18	24	u
Cc1ccccn1	x	-2%	x	x	x	0%
COC(=O)C1C(=O)c2c([nH]c(C(=O)OC3CCCC3C)c2C)CC1C (stereo not given)	7%	16µM*	u	8	-26	13µM*
Fc1ccc(C(c2nnnn2C2CCCC2)N2CCc3ccccc32)cc1 (stereo not given)	3%	u	-12%	-10	-6	23µM*
COc1ccc(S(=O)(=O)Cc2ccc(C(=O)NCc3cccnc3)o2)cc1	1%	u	15µM*	-23	40	u
CCC(C)c1ccc(S(=O)(=O)N2CCN(S(=O)(=O)c3ccc(NC(C)=O)cc3)CC2)cc1 (stereo not given)	-19%	14%	14%	-2	-9	-10%
O=[N+]([O-])CC1(n2nc3ccccc3n2)CCCCC1	4%	-3%	u	6	13	6%
